A selection: hits, their analogues and other compounds. The true share with any hit is near 11%.
Pf growth 48h – P. falciparum growth inhibition at 48 hours (one generation); P. falciparum luciferase growth in erythrocytes, 48 h; Potency, µM (series often up to 28.7 µM), hits mostly inhibitors; actives 5.9% (n = 310,000); AID 504832
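In quantitative HTS format, infected erythrocytes bearing luciferase-reporter parasites were treated for a single generation at 37 C. Luminescence after adding detection reagent served as the growth measure.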
HCV inh – blocks hepatitis C virus; actives 3.4% (n = 340,000); Potency, µM (series often up to 41.8 µM), hits mostly inhibitors; Huh7.5.1 HCVcc-Cre infection, luciferase reporter, 44 h
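Reporter virus HCVcc-Cre (~0.5 moi) infects cells exposed to compound; seeding density 1,000 cells/well with 4 h settling beforehand. Luminescence, 15 sec read, taken 44 h post-infection following a 15 min RT substrate incubation.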
AMA1-RON2 inh – disrupts binding of P. falciparum AMA1 to RON2 | AlphaScreen AMA1-biotinylated RON2 peptide binding | Potency, µM (top dose mostly 58.2 µM), usual class: inhibitors | actives 0.2% (n = 360,000) | AID 720542; also: nearly all actives have a fitted effect of over 45% in size
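AMA1 (3D7) with his tag at 25 nM final met compounds first, then biotinylated RON2 peptide at 25 nM; detection used donor plus acceptor beads, 10 µg/mL apiece, read by AlphaScreen after 30 min at room temperature.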
Pf growth 96h – P. falciparum growth inhibition at 96 hour, primary screen for plastid delayed-death inhibitors; actives 6.9% (n = 320,000); P. falciparum luciferase reporter growth, 96 h; Potency, µM (top dose mostly 28.7 µM), most hits filed as inhibitors
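Compounds incubated with erythrocytes infected by luciferase-expressing P. falciparum (2% hematocrit, 0.05% parasitemia final) for 96 hours, 37 C in 5% CO2. Growth inhibition scored as decreased luciferase luminescence.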
Of the large screens only hits and unclear results are named; the others gave an inactive call. Calls follow the shape of the dose curve; as a rule, active = well fitted curve in the direction sought with a large enough effect; inconclusive = small, poorly fitted or top-dose-only effect, or another doubt; inactive = no such curve, though single readings can be large; an effect the other way counts as inactive or inconclusive.

CC(NC(=O)CN1c2cccc3cccc(c23)S1(=O)=O)c1ccc(S(N)(=O)=O)cc1 (stereo unspecified)	none
Cc1ccc(S(=O)(=O)N2[C@@H](CO)CO[C@H]2CC(=O)c2ccc(F)cc2)cc1	none (no result: Pf growth 48h, HCV inh, Pf growth 96h)
FC(F)(F)c1ccccc1Cc1c(-c2cccc(Cl)c2)nc2c3ccccc3ccn12	none (no result: Pf growth 48h, HCV inh, Pf growth 96h)
Cc1ccc(S(=O)(=O)N2CCC(Oc3cccc(C(F)(F)F)c3)CC2)cc1	HCV inh inconclusive, Pf growth 96h 2.33µM
c1ccc(COc2cncc(-c3cccnc3)c2)cc1	Pf growth 48h 10µM, HCV inh inconclusive, Pf growth 96h inconclusive
CCc1cc(=O)oc2cc3occ(-c4ccc(OC)c(F)c4)c3cc12	Pf growth 48h inconclusive, HCV inh inconclusive
CCOc1cc(C=O)cc(N=Nc2cccc([N+](=O)[O-])c2)c1O	Pf growth 96h inconclusive
O=S(=O)(Nc1ccc(-c2nc3cccnc3s2)cc1)c1ccccc1F	none
CCc1cnc(Nc2nc(C(N)Cc3ccc(F)cc3)cs2)nc1 (stereo unspecified)	none (no result: Pf growth 48h, HCV inh, Pf growth 96h)
O=C(CCC(=O)Nc1ccc(Br)cc1)N/N=C/c1ccc(F)cc1	none
COc1ccc(C(=O)c2c(C)c3cc(C)ccc3n2CC(O)CN2CCOCC2)cc1 (stereo unspecified)	Pf growth 48h inconclusive, Pf growth 96h 12µM
CCOc1ccc(CCNC(=O)c2ccc(S(=O)(=O)N3CCCC3)cc2)cc1OCC	Pf growth 48h 12µM, HCV inh inconclusive, Pf growth 96h inconclusive
COCCn1c(C)cc(/C=C2/NC(=O)N(c3ccc(Cl)cc3)C2=O)c1C	Pf growth 48h inconclusive, Pf growth 96h inconclusive
CN(C)S(=O)(=O)c1cccc(NC(=O)c2ccccc2OCc2ccc(F)cc2)c1	Pf growth 48h 12µM, HCV inh 6.3µM, Pf growth 96h inconclusive
Cc1cc(C)c2cc(CN(Cc3cccnc3)C(=O)c3ccc(F)cc3)c(Cl)nc2c1	Pf growth 48h 1.47µM, Pf growth 96h inconclusive
O=[N+]([O-])c1ccccc1/C=N/N1CCN(c2ccc(Cl)cc2)CC1	AMA1-RON2 inh inconclusive, Pf growth 96h inconclusive
CCOC(=O)NC(=O)C(/C=N/c1sccc1C(=O)OC)=C(\C)O	HCV inh 0.56µM
Cc1c(C(=O)OCc2ccc(F)cc2)sc2nc3n(c(=O)c12)CCC3	none
CC(=O)Oc1ccccc1C(=O)NC(C)CCc1ccccc1 (stereo unspecified)	Pf growth 48h 15µM, HCV inh inconclusive, Pf growth 96h inconclusive
CC(Oc1ccc(Br)cc1)C(=O)Nc1nnc(C2CC2)s1 (stereo unspecified)	none
Cc1nn(CC(=O)NCCCN2CCC(Cc3ccccc3)CC2)c(=O)c2cc(-c3ccccc3)nn12	Pf growth 48h inconclusive, HCV inh inconclusive, Pf growth 96h 4.15µM
O=C1c2ccccc2C(=O)N1CCCCSc1nnnn1-c1ccccc1	Pf growth 96h inconclusive
COc1cccc2sc(NN)nc12	Pf growth 96h inconclusive
COc1ccc([N+](=O)[O-])cc1N(CC(O)CN1C(=O)NC(C)(C)C1=O)S(=O)(=O)c1ccccc1 (stereo unspecified)	Pf growth 96h 14.7µM
COC(=O)c1cc2sc(Cl)cc2n1CC(=O)Nc1cccc(SC)c1	HCV inh inconclusive
Cc1ccc(COC(=O)c2nn(C)c(=O)c3ccccc23)cc1	HCV inh 10µM
COc1ccc(C(=O)C2CCCN(C(=O)COc3ccc(C(C)=O)cc3)C2)cc1F (stereo unspecified)	Pf growth 96h 12µM
COc1cccc(NC(=O)CN(C)C(=O)c2ccc(COc3ccccc3)o2)c1	Pf growth 48h 15µM, Pf growth 96h 15µM
CC(C)(C)n1nnnc1C(c1ccccc1)N1CCN(c2ncccn2)CC1 (stereo unspecified)	none (no result: Pf growth 48h, HCV inh, Pf growth 96h)
COc1ccc(CN2CCCC(C(=O)c3cccc(OC(C)C)c3)C2)cc1Cn1cccn1 (stereo unspecified)	Pf growth 48h 9.3µM, HCV inh 11µM
Cc1cc(N2CCN(C)CC2)nc2ccc(NC(=O)c3ccc(Br)o3)cc12	Pf growth 48h 1.7µM, HCV inh inconclusive
O[Si](CCCN1CCCCC1)(c1ccc(F)cc1)C1CCCCC1 (stereo unspecified)	Pf growth 48h 0.0928µM, HCV inh inconclusive, Pf growth 96h 0.104µM
Cc1ccc(C)c(-n2c(-c3csc(C)c3C)n[nH]c2=S)c1	Pf growth 48h inconclusive
